Assay results taken from the supplement of paper PMC13380429.
Values without a mark were called inactive.

Tested on: Vero E6 infected with SARS-CoV-2
Assay: inhibition of SARS-CoV-2 cytopathic effect; higher = more antiviral protection, active = above 15
Settings: 48 h

Row | Structure (SMILES) | inhibition of SARS-CoV-2 cytopathic effect (1 nM) [%] | inhibition of SARS-CoV-2 cytopathic effect (8.33 nM) [%] | inhibition of SARS-CoV-2 cytopathic effect (100 nM) [%] | inhibition of SARS-CoV-2 cytopathic effect (833.33 nM) [%] | inhibition of SARS-CoV-2 cytopathic effect (10000 nM)
1 | COc1ccc2[nH]c(SCc3ncc(C)c(OC)c3C)nc2c1 [omeprazole-sulfide] | -13.8 | -15.1 | -15.8 | -15.3 | -13.7%
2 | C[C@]12CCC(=O)C=C1CC[C@@H]1[C@@H]2[C@@H](O)C[C@@]2(C)[C@H]1CC[C@]2(O)C(=O)CO [hydrocortisone] | -3.82 | -3.12 | -3.55 | -4.8 | -3.51%
3 | Cc1ncc[nH]1 [2-methylimidazole] | -0.11 | 1.86 | 0.89 | -3.06 | 0.33%
4 | CN(C)CCCO[C@@H]1[C@H]2OC(C)(C)O[C@H]2O[C@@H]1[C@H](O)CO [amiprilose] | -4.79 | -3.54 | -5.54 | -4.16 | -1.28%
5 | OC[C@@H](O)[C@@H](O[C@@H]1O[C@H](CO)[C@H](O)[C@H](O)[C@H]1O)[C@H](O)[C@@H](O)CO | -1.07 | 0.84 | 0.06 | 0.18 | -0.36%
6 | COc1cc2c(cc1OC)[C@H](C)NCC2 [Isoquinoline,-6,7-dimethoxy-1-methyl-1,2,3,4-tetrahydro,] | -4.15 | -1.29 | -0.88 | -1.82 | -2.99%
7 | C(#Cc1nc2ncccc2nc1OCCN1CCCC1)c1ccccc1 | -1.59 | -0.87 | -1.72 | 7.05 | 15.8% (active)
8 | N#C/C(=C\c1ccc(O)c(O)c1)C(=O)OCCc1cccs1 | 1.43 | 1.78 | 7.36 | -1.53 | 1.2%
9 | Cc1cccc(/C=C/c2ccccc2)n1 | 3.85 | -0.34 | -0.78 | -1.72 | -2.74%
10 | CCOc1ccc(-c2ccc(Cn3c(CC(C)(C)C(=O)O)c(SC(C)(C)C)c4cc(OCc5ccc(C)cn5)ccc43)cc2)cn1 | 1.07 | 0.1 | -0.84 | -0.16 | -0.78%
11 | O=C1[C@H]2CCCC[C@H]2C(=O)N1CCCCN1CCN(c2nsc3ccccc23)CC1 [perospirone] | -1.38 | 3.93 | 3.52 | 3.58 | -1.69%
12 | CC(C)(C)[C@]1(O)CCN2C[C@H]3c4ccccc4CCc4cccc(c43)[C@@H]2C1 [butaclamol] | 1.69 | 1.31 | 0.21 | 1.72 | -3.01%
13 | CCOC(=O)c1ccc(NC2CCCCC2)c(N)c1 [ferrostatin-1] | 0.05 | 3.56 | 2.61 | 2.6 | 2.1%
14 | COc1ccc2c(c1)C(=O)N(CCc1ccc(S(=O)(=O)NC(=O)NC3CCCCC3)cc1)C(=O)C2(C)C [gliquidone] | -1.78 | 2.65 | 2.68 | -0.14 | -0.29%
15 | CCc1[nH]c(=O)[nH]c1C(=O)c1ccncc1 [piroximone] | -0.93 | 5 | 3.91 | 3.62 | -1.11%
16 | Cc1[nH]c(/C=C2\C(=O)Nc3ccccc32)c(C)c1CCC(=O)O [orantinib] | -0.96 | 2.48 | 1.61 | -0.48 | -0.87%
17 | Cc1cc(NC(=O)C(c2ccccc2)N2CCCc3ccccc32)no1 (stereo not given) | 0.33 | -0.92 | 1.85 | 0.35 | 3.91%
18 | C=C[C@@]1(C)CC(=O)[C@]2(O)[C@@]3(C)[C@@H](O)CCC(C)(C)[C@@H]3[C@H](OC(=O)CCN(C)C)[C@H](OC(C)=O)[C@@]2(C)O1 [colforsin-daproate] | 0.4 | -2.13 | -3.35 | 3.07 | 29.6% (active)
